Laboratory results as given in article PMC4336329 (PLoS ONE, 2015).
About 14,000 (4.5%) of roughly 310,000 compounds showed an effect of 50% or more. The effect is printed as a negative number. What follows is part of a selection rich in strong results, with near analogues and random picks from the rest.
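Also: peak tail current of the secondary pulse compared with the same well before compound.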

These compounds were tested against human ether-à-go-go-related gene (hERG) potassium channel (human, UniProt Q12809) (assay: primary screen, population patch clamp on CHO cells stably expressing hERG; higher = less effect of the substance).
Sequence of human ether-à-go-go-related gene (hERG) potassium channel (Q12809 whole entry, looked up): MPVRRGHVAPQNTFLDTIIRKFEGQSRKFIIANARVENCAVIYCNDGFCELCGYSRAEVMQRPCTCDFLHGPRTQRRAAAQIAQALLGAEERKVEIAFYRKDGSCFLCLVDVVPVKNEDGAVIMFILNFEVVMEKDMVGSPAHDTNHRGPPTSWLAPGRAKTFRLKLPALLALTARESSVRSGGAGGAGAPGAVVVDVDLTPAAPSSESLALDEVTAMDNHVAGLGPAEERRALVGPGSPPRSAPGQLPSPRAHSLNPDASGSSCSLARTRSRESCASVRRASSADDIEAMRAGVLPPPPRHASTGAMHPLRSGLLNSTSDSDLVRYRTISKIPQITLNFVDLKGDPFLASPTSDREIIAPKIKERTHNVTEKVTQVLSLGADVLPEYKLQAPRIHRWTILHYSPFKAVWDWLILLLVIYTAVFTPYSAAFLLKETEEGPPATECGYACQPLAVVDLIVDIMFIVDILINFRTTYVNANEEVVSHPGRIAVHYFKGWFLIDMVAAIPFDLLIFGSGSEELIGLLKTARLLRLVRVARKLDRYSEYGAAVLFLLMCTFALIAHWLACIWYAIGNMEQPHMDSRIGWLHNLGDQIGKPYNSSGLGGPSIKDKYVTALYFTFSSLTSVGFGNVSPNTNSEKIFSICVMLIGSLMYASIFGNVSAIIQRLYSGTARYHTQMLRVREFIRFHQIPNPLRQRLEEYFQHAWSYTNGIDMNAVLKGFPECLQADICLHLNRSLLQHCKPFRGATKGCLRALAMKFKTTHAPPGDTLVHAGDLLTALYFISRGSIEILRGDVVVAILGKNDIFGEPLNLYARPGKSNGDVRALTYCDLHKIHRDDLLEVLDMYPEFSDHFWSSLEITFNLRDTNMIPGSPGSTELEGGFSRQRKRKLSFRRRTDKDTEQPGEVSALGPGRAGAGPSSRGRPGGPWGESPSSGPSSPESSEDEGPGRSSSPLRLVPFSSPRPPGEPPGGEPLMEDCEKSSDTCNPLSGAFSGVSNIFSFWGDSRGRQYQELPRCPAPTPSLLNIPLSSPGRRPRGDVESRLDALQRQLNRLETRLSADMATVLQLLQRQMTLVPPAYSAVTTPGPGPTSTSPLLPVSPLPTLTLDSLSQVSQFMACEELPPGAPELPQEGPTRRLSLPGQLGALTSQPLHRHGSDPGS
For Cc1nc2c(-c3ccc(F)cc3)cnn2c(N)c1-c1ccc(F)cc1, the “hERG current change (%, negative = inhibition) at 10uM” value was 23.3%.
With COc1cccc(NC(=O)CN2CCC(C)CC2)c1 the “hERG current change (%, negative = inhibition) at 10uM” value was 1.52%.
For CNCc1ccccc1Sc1cccc2ccccc12.O=C(O)/C=C\C(=O)O, the “hERG current change (%, negative = inhibition) at 10uM” value was -45.4%.
With COc1cc(-c2noc(C)c2-c2ccc3[nH]ccc3c2)cc(OC)c1OC the “hERG current change (%, negative = inhibition) at 10uM” value was 8.02%.
With O=C(Nc1ccc(C(=O)N2CCCCC2)cc1)c1ccc(Br)cc1 the “hERG current change (%, negative = inhibition) at 10uM” value was 3.55%.
COc1ccccc1CN1C[C@@H]2C[C@@H](c3ccc(Cl)cc3)N3CCC[C@@]23C1=O was tested, and the “hERG current change (%, negative = inhibition) at 10uM” value was -44.1%.
COc1ccc(CCNCCC(=O)Nc2c(C)cc(C)cc2C)cc1OC.Cl was tested, and the “hERG current change (%, negative = inhibition) at 10uM” value was -13.8%.
In the case of COC(=O)c1cc2c(ccn2-c2ccc(F)cc2)n1CC(=O)C(C)(C)C, the “hERG current change (%, negative = inhibition) at 10uM” value is reported as 14.3%.
Cc1cnc2cc(Cl)c(Cl)cc2n1 was tested, and the “hERG current change (%, negative = inhibition) at 10uM” value was 18.2%.
With O=C(NCc1ccco1)c1cc(-c2cccs2)nc2ccccc12 the “hERG current change (%, negative = inhibition) at 10uM” value was -1.68%.
O=C(COc1ccc(F)cc1)N(Cc1ccc(Cl)cc1)C1CCS(=O)(=O)C1 (stereo not shown) was tested, and the “hERG current change (%, negative = inhibition) at 10uM” value was -38.7%.
With CC[n+]1cccc(-c2nc3ccccc3s2)c1.[I-] the “hERG current change (%, negative = inhibition) at 10uM” value was -0.683%.
For COc1cccc(NC(=O)C23CCC(C)(C(=O)O2)C3(C)C)c1 (stereo not shown), the “hERG current change (%, negative = inhibition) at 10uM” value was -5.46%.
For COc1ccc(Cc2nc3c4c(ncn3n2)Oc2c(ccc3ccccc23)C4c2ccc(OC)c(OC)c2)cc1 (stereo not shown), the “hERG current change (%, negative = inhibition) at 10uM” value was 14.7%.
In the case of NC(=O)C1CCN(Cc2cccc(OCc3ccccc3)c2)CC1.O=C(O)C(=O)O, the “hERG current change (%, negative = inhibition) at 10uM” value is reported as -12%.
O=C1CC(c2ccco2)CC(O)=C1C=NCCN1CCN(C(=S)Nc2ccccc2)CC1 (stereo not shown) was tested, and the “hERG current change (%, negative = inhibition) at 10uM” value was -54.1%.
In the case of COc1cc(/C=C/C(=O)c2ccc(Cl)s2)cc(OC)c1O, the “hERG current change (%, negative = inhibition) at 10uM” value is reported as -74.4%.
NC(=O)C1CCN(CCC(=O)Nc2cccc(Cl)c2)CC1 was tested, and the “hERG current change (%, negative = inhibition) at 10uM” value was 0.151%.
For CCOc1ccccc1CN1CCC(Oc2cccc(C(=O)NCCOC)c2)CC1, the “hERG current change (%, negative = inhibition) at 10uM” value was -30.8%.
NC(=O)c1cccnc1Oc1cccc(Cl)c1 was tested, and the “hERG current change (%, negative = inhibition) at 10uM” value was 11.8%.
In the case of CCOC(=O)C1CCN(C(=O)Cc2ccc(-c3ccccc3)cc2)CC1, the “hERG current change (%, negative = inhibition) at 10uM” value is reported as -57.7%.
For Cl.O=C(NN1CCN(Cc2ccccc2)CC1)c1ccc(N2CCOCC2)c([N+](=O)[O-])c1, the “hERG current change (%, negative = inhibition) at 10uM” value was -66.6%.
With O=C1/C(=C/c2ccncc2)N2CCC1CC2 the “hERG current change (%, negative = inhibition) at 10uM” value was 2.32%.
O=[N+]([O-])c1ccc(S(=O)(=O)NCCc2cn3ccccc3n2)cc1 was tested, and the “hERG current change (%, negative = inhibition) at 10uM” value was -40.6%.
Cc1nc2c3cc(Cl)ccc3n(CCN3CCOCC3)c2s1 was tested, and the “hERG current change (%, negative = inhibition) at 10uM” value was -52.2%.
In the case of CCOc1cccc(CN2CCCC(CNC(=O)c3cccc(OC)c3OC)C2)c1 (stereo not shown), the “hERG current change (%, negative = inhibition) at 10uM” value is reported as -9.11%.
COc1ccc(-c2ccnc3ncnn23)cc1 was tested, and the “hERG current change (%, negative = inhibition) at 10uM” value was -9.61%.
For c1ccc(N2CCN(c3nnnn3-c3ccccc3)CC2)cc1, the “hERG current change (%, negative = inhibition) at 10uM” value was -11.2%.
In the case of CCOc1ccc(-c2nc(CSCC(=O)NCCN3CCOCC3)c(C)o2)cc1, the “hERG current change (%, negative = inhibition) at 10uM” value is reported as 11.3%.
With Cc1ccc2cc(CN(C)S(C)(=O)=O)c(=O)[nH]c2c1 the “hERG current change (%, negative = inhibition) at 10uM” value was 26.9%.
For CCSc1nnc(SCC(=O)N2CCN(C(=O)c3ccco3)CC2)s1, the “hERG current change (%, negative = inhibition) at 10uM” value was -33.4%.
Cc1ccc(OCC(=O)Nc2ccc(S(=O)(=O)Nc3ccccn3)cc2)cc1C was tested, and the “hERG current change (%, negative = inhibition) at 10uM” value was 24.4%.
For OC(CSc1c(Cl)cccc1Cl)CN1CCN(c2ccc(F)cc2)CC1 (stereo not shown), the “hERG current change (%, negative = inhibition) at 10uM” value was -40.3%.
CC1=CC(C)(C)NC(=S)N1c1cc(C)cc(C)c1 was tested, and the “hERG current change (%, negative = inhibition) at 10uM” value was 10.5%.
In the case of CS(=O)(=O)c1ccc(Cl)c(NC(=O)c2cc(S(=O)(=O)N3CCOCC3)ccc2N2CCCC2)c1, the “hERG current change (%, negative = inhibition) at 10uM” value is reported as -81.3%.
With O=C(CCN1C(=O)c2ccncc2C1=O)NCc1ccc(Cl)cc1 the “hERG current change (%, negative = inhibition) at 10uM” value was -51.9%.
C/C(CC(=O)Nc1cc(C)ccn1)=N\NC(=O)c1ccncc1 was tested, and the “hERG current change (%, negative = inhibition) at 10uM” value was 19.7%.
In the case of O=C(O)Cn1c2ccccc2c2ccccc21, the “hERG current change (%, negative = inhibition) at 10uM” value is reported as 30.5%.
O=C(N/C(=C\c1ccc([N+](=O)[O-])cc1)C(=O)N1CCCCC1)c1ccccc1Br was tested, and the “hERG current change (%, negative = inhibition) at 10uM” value was -59.4%.
In the case of Cc1cc(N2CCN(C)CC2)nc2ccc(NC(=S)NCCCN3CCc4ccccc4C3)cc12, the “hERG current change (%, negative = inhibition) at 10uM” value is reported as -26.5%.
With Cc1ccc2nc(N(CCCN(C)C)C(=O)c3ccc4c(c3)CCCC4)sc2c1.Cl the “hERG current change (%, negative = inhibition) at 10uM” value was -71.5%.
In the case of Cc1ccsc1C(=O)C1CCCN(Cc2ccc(O)cc2)C1 (stereo not shown), the “hERG current change (%, negative = inhibition) at 10uM” value is reported as -22.9%.
Cl.O=C(CN1CCCCC1)c1ccc2c(c1)OCO2 was tested, and the “hERG current change (%, negative = inhibition) at 10uM” value was -4.7%.
CC(=O)NC(Cc1cc(C)ccc1C)C(=O)N1CCN(C(=O)c2ccc([N+](=O)[O-])cc2)CC1 (stereo not shown) was tested, and the “hERG current change (%, negative = inhibition) at 10uM” value was -30.2%.
In the case of COc1ccc(/C=N/NC(=O)c2ccccc2)cc1CN1CCN(c2ccc(F)cc2)CC1, the “hERG current change (%, negative = inhibition) at 10uM” value is reported as -74.5%.
For C=CCCc1ccc(C#N)c(SCc2c(C(=O)OCC)c3cc(OC(C)=O)c(Br)cc3n2C)n1, the “hERG current change (%, negative = inhibition) at 10uM” value was -1.18%.
For COc1cc(OC)c(/C=N/NC(=O)c2ccc(Cn3nc([N+](=O)[O-])cc3C)cc2)c(OC)c1, the “hERG current change (%, negative = inhibition) at 10uM” value was -37.1%.
C[C@H](CCC(=O)NCC(=O)[O-])[C@H]1CC[C@H]2[C@@H]3[C@H](O)C[C@@H]4C[C@H](O)CC[C@]4(C)[C@H]3C[C@H](O)[C@]12C.O.[Na+] was tested, and the “hERG current change (%, negative = inhibition) at 10uM” value was -21.4%.
COC(=O)Cc1ccc(NC(=S)N2CCCC(C)C2)cc1 (stereo not shown) was tested, and the “hERG current change (%, negative = inhibition) at 10uM” value was 12.7%.
With CCc1ccc(N=C2NC(=O)/C(=C/c3ccc(OCC(=O)O)cc3)S2)cc1 the “hERG current change (%, negative = inhibition) at 10uM” value was 14.6%.
For Fc1cccc(NCCc2c[nH]c3ccccc23)n1, the “hERG current change (%, negative = inhibition) at 10uM” value was 11.3%.
For CN1CCN(C(c2ccc(F)cc2)c2nnnn2Cc2cccs2)CC1.Cl (stereo not shown), the “hERG current change (%, negative = inhibition) at 10uM” value was -21%.
Cc1ccc(NS(=O)(=O)c2ccc(C(=O)NCc3cccnc3)cc2)cc1 was tested, and the “hERG current change (%, negative = inhibition) at 10uM” value was -4.14%.
In the case of COc1cccc(CNCCO)c1OCc1ccccc1Cl.Cl, the “hERG current change (%, negative = inhibition) at 10uM” value is reported as -8.68%.
In the case of O=c1c2[nH]c3ccc(F)cc3c2ncn1CCN1CCN(Cc2ccccc2)CC1, the “hERG current change (%, negative = inhibition) at 10uM” value is reported as -63.2%.
CC(OC(=O)c1nc(-c2ccccc2)n(-c2ccccc2)n1)C(=O)Nc1cc(Cl)cc(Cl)c1 (stereo not shown) was tested, and the “hERG current change (%, negative = inhibition) at 10uM” value was -6.35%.
With CC(C)Oc1ccc(C(=O)Nc2ccc(Cl)c(S(=O)(=O)Nc3ccc(Cl)cc3)c2)cc1 the “hERG current change (%, negative = inhibition) at 10uM” value was 2.46%.
For Cc1[nH]nc2c1C(c1ccsc1C)C(C#N)=C(N)O2 (stereo not shown), the “hERG current change (%, negative = inhibition) at 10uM” value was 2.25%.
Cc1oc(-c2ccc(-c3ccccc3)cc2)nc1CN(C)C1CCOC1 (stereo not shown) was tested, and the “hERG current change (%, negative = inhibition) at 10uM” value was -55.8%.
In the case of O=C(CN1CCOCC1)Nc1ccccc1NC(=O)C1CCN(c2ncccn2)CC1, the “hERG current change (%, negative = inhibition) at 10uM” value is reported as 9.55%.
With COc1ccc(CCN(Cc2cccs2)S(=O)(=O)c2ccc(S(=O)(=O)N(C)C3CCCCC3)cc2)cc1OC the “hERG current change (%, negative = inhibition) at 10uM” value was 2.56%.
With O=C(Nc1ccc(S(=O)(=O)NCc2ccco2)cc1)c1ccc(F)cc1 the “hERG current change (%, negative = inhibition) at 10uM” value was -4.23%.
In the case of CCN(CC)C(=O)CC(c1ccc2c(c1)OCO2)c1c(OC)cc(OC)c2c(-c3ccccc3)cc(=O)oc12 (stereo not shown), the “hERG current change (%, negative = inhibition) at 10uM” value is reported as 5.08%.
Cc1cc(O)c(N)c(C)c1Cl.Cl was tested, and the “hERG current change (%, negative = inhibition) at 10uM” value was -4.7%.
